# Data taken from PubChem BioAssay (NCATS).
# Where “and” joins values, the source holds several entries; their conditions need not be identical. Equal values may be shown once. Results filed as inconclusive are left out. Calls of active or inactive are those of the source. Unless noted, the call rests on the fitted dose curve.
# Columns and labels:
# [1] = qHTS drug screen for cell cycle checkpoint inhibitors in PARPi-resistant BRCA-mutant ovarian cancer cell lines. (AID 1963452); settings: PEO1/OlaR viability, CellTiter-Glo luminescence, 96 h; for Z-AUC: stronger effect = lower value; further: potency means the concentration at half of the fitted maximal effect
# Procedure, shortened: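 PEO1, PEO4 and PEO1/OlaR ovarian cancer cells, 600 per well, exposed 96 h at 37C to a dilution series. Viability read by CellTiter-Glo luminescence, normalized to DMSO and empty wells; activity summarized as Z-AUC.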
# [2] = qHTS for identification of novel therapeutic agents for treatment of microphthalmiaassociated transcription factor (MiT) renal cell carcinoma (RCC) (AID 1963991); settings: CellTiter-Glo, 48 h, stronger effect = lower value;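 further: curves scaled with 100% = DMSO viability and 0% = empty wells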
# Procedure, shortened: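 UOK109/UOK124/UOK145 (TFE3 fusions, three partners); 500 cells/well; MIPE v4.0, 1912 cpds, 11 conc.; 48 h, 37 C; CellTiter-Glo, 15 min RT; lum. Norm.: DMSO 100%, empty 0%.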
# [3] = qHTS profiling for inhibitors of Plasmodium falciparum proliferation (AID 504749; active means well fitted inhibition curve with a large enough effect;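 further: 0% = DMSO vehicle and full inhibition = artemisinin control; nearly all actives have a fitted effect of over 60% in size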); settings: P. falciparum in erythrocytes, SYBR Green DNA, 72 h, at 28.7 µM (top of the series)
# Procedure, shortened: (§1)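 Three-day growth assay of blood-stage parasites in erythrocytes (0.3% parasitemia, 2.5% hematocrit) at 37 C, 5% CO2, quantified by SYBR Green DNA staining after overnight detergent lysis.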
# 3D7 = assay: as above; settings: P. falciparum in erythrocytes, SYBR Green DNA, 72 h; series mostly up to 28.7 µM
# Procedure, shortened: as §1
# 7G8 = assay: as above; settings: P. falciparum in erythrocytes, SYBR Green DNA, 72 h; series mostly up to 28.7 µM
# Procedure, shortened: as §1
# AA1029 = assay: as above; settings: P. falciparum in erythrocytes, SYBR Green DNA, 72 h; series mostly up to 28.7 µM
# Procedure, shortened: as §1
# AS120 = assay: as above; settings: P. falciparum in erythrocytes, SYBR Green DNA, 72 h; series mostly up to 28.7 µM
# Procedure, shortened: as §1
# ATS189 = assay: as above; settings: P. falciparum in erythrocytes, SYBR Green DNA, 72 h; series mostly up to 28.7 µM
# Procedure, shortened: as §1
# ATS95 = assay: as above; settings: P. falciparum in erythrocytes, SYBR Green DNA, 72 h; series mostly up to 28.7 µM
# Procedure, shortened: as §1
# C2A = assay: as above; settings: P. falciparum in erythrocytes, SYBR Green DNA, 72 h; series mostly up to 28.7 µM
# Procedure, shortened: as §1
# [4] = measured here: PEO1 parental Z-AUC
smiles,measurement,setting,value
C[C@]1(c2nc3c(C(N)=O)cccc3[nH]2)CCCN1,Z-AUC,[1],0.745 (inactive)
same,Z-AUC,[1]; [4],0.586
same,Z-AUC,[1]; measured here: PEO4 Z-AUC,0.314
COc1ccc(COc2cc3oc(=O)c4cc(C(C)O)ccc4c3cc2OC)cc1 (stereo not drawn),Z-AUC,[1],1.06 (inactive)
same,Z-AUC,[1]; [4],0.636
same,Z-AUC,[1]; measured here: PEO4 Z-AUC,1.09
CCC(=O)N[C@H]1CC[C@H](C(=O)N(C)c2ccc(-c3nc4ccccc4o3)cc2)C1,Z-AUC,[1],-0.0495 (inactive)
same,Z-AUC,[1]; [4],-0.000542
same,Z-AUC,[1]; measured here: PEO4 Z-AUC,0.214
CC1(C)CNc2cc(NC(=O)c3cccnc3NCc3ccncc3)ccc21,Z-AUC,[1],1.35 (inactive)
same,Z-AUC,[1]; [4],0.457
same,Z-AUC,[1]; measured here: PEO4 Z-AUC,0.272
Cn1cnc2c(F)c(Nc3ccc(Br)cc3Cl)c(C(=O)NOCCO)cc21,Z-AUC,[1],0.189 (inactive)
same,Z-AUC,[1]; [4],0.0472
same,Z-AUC,[1]; measured here: PEO4 Z-AUC,-0.246
CCOc1cc(C(=O)Nc2ccc(Cl)c(-c3nc4ccccc4[nH]3)c2)cc(OCC)c1OCC,Z-AUC,[1],-0.941 (inactive)
same,Z-AUC,[1]; [4],0.578
same,Z-AUC,[1]; measured here: PEO4 Z-AUC,-0.467
COc1nc(-c2ccc3c(c2)OCO3)n(-c2ccc(NC(=O)CSc3ccccc3)cc2)n1,Z-AUC,[1],1.83 (inactive)
same,Z-AUC,[1]; [4],1.23
same,Z-AUC,[1]; measured here: PEO4 Z-AUC,1.19
COc1ccc2c3n(c(=NC(=O)c4cccnc4)nc2c1OC)CCN3,Z-AUC,[1],-0.738 (inactive)
same,Z-AUC,[1]; [4],-0.328
same,Z-AUC,[1]; measured here: PEO4 Z-AUC,-0.378
CCN(c1ccccc1)c1cc(NC)[n+](C)c(C)n1,Z-AUC,[1],1.35 (inactive)
same,Z-AUC,[1]; [4],1.27
same,Z-AUC,[1]; measured here: PEO4 Z-AUC,1.04
CCCCCCCc1ccc(CCc2cccc(O)c2C(=O)O)cc1,Z-AUC,[1],1.13 (inactive)
same,Z-AUC,[1]; [4],0.41
same,Z-AUC,[1]; measured here: PEO4 Z-AUC,0.518
COc1ccc(C2=N[C@H](c3ccc(Cl)cc3)[C@H](c3ccc(Cl)cc3)N2C(=O)N2CCNC(=O)C2)c(OC(C)C)c1,Z-AUC,[1],0.858 (inactive)
same,Z-AUC,[1]; [4],0.454
same,Z-AUC,[1]; measured here: PEO4 Z-AUC,1.13
Cc1cnc(NC(=O)C2=C(O)c3ccccc3S(=O)(=O)N2C)s1,Z-AUC,[1],0.682 (inactive) and 1.14 (inactive) and 0.871 (inactive)
same,Z-AUC,[1]; [4],0.615 and 0.579 and 0.604
same,Z-AUC,[1]; measured here: PEO4 Z-AUC,0.593 and 0.643 and 0.888
Cc1cc([C@@H](C)Nc2ccccc2C(=O)O)c2nc(N3CCOCC3)cc(=O)n2c1,Z-AUC,[1],0.266 (inactive)
same,Z-AUC,[1]; [4],0.877
same,Z-AUC,[1]; measured here: PEO4 Z-AUC,0.854
COc1cc(Oc2ccnc3cc(OC)c(OC)cc23)ccc1NC(=O)NC(C)c1nccs1 (stereo not drawn),Z-AUC,[1],-0.894 (inactive)
same,Z-AUC,[1]; [4],-0.402
same,Z-AUC,[1]; measured here: PEO4 Z-AUC,-0.764
Cc1ccc(NC(=O)c2cccc(C(C)(C)C#N)c2)cc1Nc1ccc2ncn(C)c(=O)c2c1,Z-AUC,[1],0.851 (inactive)
same,Z-AUC,[1]; [4],0.186
same,Z-AUC,[1]; measured here: PEO4 Z-AUC,0.24
CN(C)C(=O)c1ccc(S(=O)(=O)c2ccc(NC(=O)[C@@](C)(O)C(F)(F)F)c(Cl)c2)cc1,Z-AUC,[1],0.422 (inactive)
same,Z-AUC,[1]; [4],-0.221
same,Z-AUC,[1]; measured here: PEO4 Z-AUC,0.763
COc1cccc2cc(-c3nc(C4CCC(C(=O)O)CC4)n4ncnc(N)c34)[nH]c12 (stereo not drawn),Z-AUC,[1],-0.482 (inactive)
same,Z-AUC,[1]; [4],-0.688
same,Z-AUC,[1]; measured here: PEO4 Z-AUC,-0.315
COc1cc(F)c(F)c(Nc2ccc(I)cc2F)c1NS(=O)(=O)C1(C[C@H](O)CO)CC1,Potency,[1],2450 nM (active)
same,Z-AUC,[1]; [4],-1.43
same,Z-AUC,[1]; measured here: PEO4 Z-AUC,-1.19
CC(=O)NC(C)c1ccc(Oc2ccc(OC(C)C)cc2)cc1 (stereo not drawn),Z-AUC,[1],0.0363 (inactive)
same,Z-AUC,[1]; [4],0.0694
same,Z-AUC,[1]; measured here: PEO4 Z-AUC,-0.363
COc1c(Cl)cc2c([nH]c3cnccc32)c1NC(=O)c1cccnc1C,Z-AUC,[1],1.1 (inactive)
same,Z-AUC,[1]; [4],0.859
same,Z-AUC,[1]; measured here: PEO4 Z-AUC,0.857
COc1cc2c(cc1OC)CN(CCc1ccc(NC(=O)c3cccc4c(=O)c5cccc(OC)c5[nH]c34)cc1)CC2,Z-AUC,[1],1.13 (inactive)
same,Z-AUC,[1]; [4],0.952
same,Z-AUC,[1]; measured here: PEO4 Z-AUC,0.963
CCC(C)(C)C(=O)O[C@H]1C[C@@H](C)C=C2C=C[C@H](C)[C@H](CC[C@@H]3C[C@@H](O)CC(=O)O3)[C@H]21,Z-AUC,[1],1.29 (inactive)
same,Z-AUC,[1]; [4],1.6
same,Z-AUC,[1]; measured here: PEO4 Z-AUC,2.06
O=C(Nc1ccc(F)c(C(F)(F)F)c1)Nc1nnc(-c2ccncc2)s1,Z-AUC,[1],-0.226 (inactive)
same,Z-AUC,[1]; [4],-0.821
same,Z-AUC,[1]; measured here: PEO4 Z-AUC,-0.018
O=C1CCCC2=C1C(c1[nH]ncc1Cl)N=C(Nc1nc3ccccc3o1)N2 (stereo not drawn),Z-AUC,[1],0.0101 (inactive)
same,Z-AUC,[1]; [4],0.851
same,Z-AUC,[1]; measured here: PEO4 Z-AUC,0.0586
Cc1cc2c(F)c(Oc3ncnn4cc(OC[C@@H](C)O)c(C)c34)ccc2[nH]1,Z-AUC,[1],0.786 (inactive)
same,Z-AUC,[1]; [4],0.535
same,Z-AUC,[1]; measured here: PEO4 Z-AUC,0.987
CCN(CC)CCCC(C)Nc1nc(C)cc(Nc2ccc3nc(C)cc(N)c3c2)n1 (stereo not drawn),Z-AUC,[1],0.723 (inactive)
same,Z-AUC,[1]; [4],0.692
same,Z-AUC,[1]; measured here: PEO4 Z-AUC,0.29
N[C@@H]1CONC1=O,Z-AUC,[1],-0.0127 (inactive)
same,Z-AUC,[1]; [4],1.55
same,Z-AUC,[1]; measured here: PEO4 Z-AUC,1.43
same,z-score,"[2]; TFE3-RCC UOK109 viability, measured here: UOK109 Z-AUC",0.394
same,z-score,"[2]; TFE3-RCC viability, measured here: UOK124 Z-AUC",0.295
same,z-score,"[2]; TFE3-RCC viability, measured here: UOK145 Z-AUC",0.675
same,"activity, negative = inhibition",[3]; parasite line A,-21% (inactive)
same,"activity, negative = inhibition",[3]; parasite line B,-17% (inactive)
same,Potency,3D7,inactive
same,Potency,7G8,inactive
same,Potency,AA1029,inactive
same,Potency,AS120,inactive
same,Potency,ATS189,inactive
same,Potency,ATS95,inactive
same,Potency,C2A,inactive
